Our source for the growth values is PubChem BioAssay (NCI).

About 83,000 compounds went through this panel and 20% of them were active in at least one assay; those are over-represented in the sample as a whole.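 Compound tested at a single concentration for 48 hours in 96-well plates; a percent growth value below 10 was scored as active.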 A number with no mark means an inactive call. Activity calls are given as the source filed them.

Test systems include SR leukemia; RPMI-8226 leukemia; OVCAR-8 ovarian; OVCAR-5 ovarian; OVCAR-4 ovarian; SK-OV-3 ovarian; IGROV1 ovarian; OVCAR-3 ovarian; HS 578T breast; NCI/ADR-RES ovarian.
Test in all cases: NCI-60 one-dose screen, 48 h (100 = growth as untreated, 0 = no growth, -100 = all killed)
Settings in all cases: 10 µM unless noted

Turning to `COc1ccc(C2=NN(c3nc(-c4ccc(OC)cc4)c(C#N)c(=O)n3C)C(=O)CC2)cc1`, the growth is 87.2% in the test with SR leukemia; 95% with RPMI-8226 leukemia; 101% with OVCAR-8 ovarian; 72.3% in the test on OVCAR-5 ovarian; 105% with OVCAR-4 ovarian; 96% in the test on SK-OV-3 ovarian. Moreover, the growth in the test with IGROV1 ovarian was 96.3%; in the test with OVCAR-3 ovarian, 104%; in the test with HS 578T breast it was 94.9%; in the test with NCI/ADR-RES ovarian, 101%.

For `C=C(C)[C@@H]1CC[C@]2(C(=O)O)CC[C@]3(C)[C@H](CC[C@@H]4[C@@]5(C)C/C(=C/c6ccc(OC)cc6)C(=O)C(C)(C)[C@@H]5CC[C@]43C)[C@@H]12`, the growth in the test on SR leukemia is 30.9%; in the test with RPMI-8226 leukemia it was 15.5%; with OVCAR-8 ovarian it was 23.2%; with OVCAR-5 ovarian it was 49.3%; with OVCAR-4 ovarian it was 26.8%; in the test with SK-OV-3 ovarian it was 25%. Also, the growth is 23.8% with IGROV1 ovarian, 16.5% in the test on OVCAR-3 ovarian, 49.9% in the test on HS 578T breast and 17.7% in the test on NCI/ADR-RES ovarian.

Regarding `C=C(C)[C@@H]1CC[C@]2(/C=N/Nc3ccncc3)CC[C@]3(C)[C@H](CC[C@@H]4[C@@]5(C)CCCNC(C)(C)[C@@H]5CC[C@]43C)[C@@H]12`, the growth in the test with SR leukemia is 17.9%; in the test with RPMI-8226 leukemia, 28.7%; in the test with OVCAR-8 ovarian, 95.2%; in the test with OVCAR-5 ovarian, 105%; in the test on OVCAR-4 ovarian, 89.9%; with SK-OV-3 ovarian, 113%. For the same molecule, the growth with IGROV1 ovarian was 96.4%; with OVCAR-3 ovarian, 84.5%; with HS 578T breast, 83.2%; in the test on NCI/ADR-RES ovarian it was 94.5%.

For `COc1cccc(-c2nn(-c3ccccc3)cc2-c2ccnc(NCCNS(=O)(=O)c3ccc(C(F)(F)F)cc3)c2)c1`, the growth with SR leukemia was -16.1% (active); in the test with RPMI-8226 leukemia it was -4.8% (active); in the test on OVCAR-8 ovarian it was 15.7%; in the test with OVCAR-5 ovarian, 24.9%; in the test with OVCAR-4 ovarian, 31.2%; with SK-OV-3 ovarian it was 24.5%. Besides, the growth with IGROV1 ovarian is 28%; in the test with OVCAR-3 ovarian it was 7.03% (active); in the test on HS 578T breast, 33.9%; with NCI/ADR-RES ovarian it was 16.9%.

For `CC(C)(C)c1nc(-c2ccc(O)c(O)c2)cs1`, the growth in the test on SR leukemia is 26.9%; with RPMI-8226 leukemia, 39.2%; in the test on OVCAR-8 ovarian, 60.9%; in the test on OVCAR-5 ovarian it was 91%; in the test with OVCAR-4 ovarian, 76.2%; in the test on SK-OV-3 ovarian, 90.6%. Also, the growth with IGROV1 ovarian is 43.8%; in the test with OVCAR-3 ovarian it was 61.2%; in the test with HS 578T breast, 85.9%; with NCI/ADR-RES ovarian it was 35.5%.

As for `Cc1cc(N2CCN(C)CC2)nc(N(CCNc2ccnc3cc(Cl)ccc23)Cc2ccco2)n1`, the growth in the test with SR leukemia was -22.1% (active); in the test on RPMI-8226 leukemia, -3.89% (active); with OVCAR-8 ovarian, 65.8%; in the test on OVCAR-5 ovarian, 73.3%; with OVCAR-4 ovarian, 55.7%; with SK-OV-3 ovarian, 91.5%. Further, the growth in the test on IGROV1 ovarian was 18.5%; in the test with OVCAR-3 ovarian it was 3.21% (active); in the test on HS 578T breast it was 68.7%; in the test on NCI/ADR-RES ovarian, 38.7%.

`Nc1c(C(=O)Nc2cccc(Cl)c2)sc2ncc(Cl)cc12`: the growth in the test on SR leukemia is 66.3%; with RPMI-8226 leukemia, 75%; in the test with OVCAR-8 ovarian, 81.9%; in the test with OVCAR-5 ovarian, 88.8%; in the test with OVCAR-4 ovarian, -4.92% (active); in the test with SK-OV-3 ovarian it was 81%. Besides, the growth in the test with IGROV1 ovarian is 79.5%; in the test with OVCAR-3 ovarian, 71.4%.

For `Cc1ccc2c(c1)c1nc3cc(C)c(C)cc3nc1n2CCN(C)C`, the growth with SR leukemia was 6.5% (active); in the test with RPMI-8226 leukemia, 1.96% (active); in the test on OVCAR-8 ovarian, 18.4%; with OVCAR-5 ovarian, 20.5%; in the test on OVCAR-4 ovarian, 33.1%; with SK-OV-3 ovarian it was 30.9%. Besides, the growth was 6.96% (active) in the test with IGROV1 ovarian, 29.7% in the test on OVCAR-3 ovarian, 50.1% with HS 578T breast and 12.8% in the test on NCI/ADR-RES ovarian.

`COc1cc(-c2nc(-c3ccccc3)c(-c3ccccc3)[nH]2)cc(OC)c1O`: the growth was 4.48% (active) in the test on SR leukemia; 0.561% (active) with RPMI-8226 leukemia; -0.964% (active) in the test on OVCAR-8 ovarian; 75.3% in the test on OVCAR-5 ovarian; -36.5% (active) in the test with OVCAR-4 ovarian; -0.937% (active) with SK-OV-3 ovarian. The growth is 22.3% in the test with IGROV1 ovarian, -80.9% (active) in the test on OVCAR-3 ovarian and 9.67% (active) in the test on HS 578T breast.

With `COc1ccc2c(c1)c(-c1nc(-c3c[nH]c4ncccc34)cs1)cn2CCCN1CCCCC1`, the growth with SR leukemia was -38% (active); in the test on RPMI-8226 leukemia, -33% (active); with OVCAR-8 ovarian it was 49.1%; in the test on OVCAR-5 ovarian, 77.4%; in the test on OVCAR-4 ovarian it was 62.6%; with SK-OV-3 ovarian it was 61.7%. Also, the growth in the test on IGROV1 ovarian is 34.4%; in the test on OVCAR-3 ovarian, 27.8%; in the test on HS 578T breast, 59.7%; with NCI/ADR-RES ovarian, 58.7%.

Consider `COc1cc(/C=C2\C(=O)N(CC(O)COc3cc(O)c4c(=O)cc(-c5ccccc5)oc4c3)c3ccccc32)cc(OC)c1O` (configuration not stated), for which the growth in the test on SR leukemia is 45.9%; with RPMI-8226 leukemia it was 57.9%; with OVCAR-8 ovarian, 77%; in the test with OVCAR-5 ovarian, 113%; with OVCAR-4 ovarian it was 78.7%; in the test with SK-OV-3 ovarian, 111%. Besides, the growth is 51.3% with IGROV1 ovarian, 69.5% in the test on OVCAR-3 ovarian, 85.1% in the test with HS 578T breast and 87.5% in the test with NCI/ADR-RES ovarian.

On to `O=C1CCN2C(=O)Nc3ccccc3C2C1` (configuration not stated), for which the growth in the test on SR leukemia is 96.8%; in the test with RPMI-8226 leukemia, 111%; in the test on OVCAR-8 ovarian, 105%; in the test with OVCAR-5 ovarian, 90%; in the test on OVCAR-4 ovarian, 97.6%; in the test on SK-OV-3 ovarian, 101%. Also, the growth is 102% with IGROV1 ovarian, 111% in the test on OVCAR-3 ovarian, 103% in the test on HS 578T breast and 107% with NCI/ADR-RES ovarian.

In the case of `O=C1/C(=C\c2ccc(Br)o2)SC(=S)N1CCc1ccc(O)cc1`, the growth with SR leukemia was 66.9%; with RPMI-8226 leukemia, 26.6%; in the test on OVCAR-8 ovarian it was 97.2%; in the test with OVCAR-5 ovarian, 80%; in the test with OVCAR-4 ovarian it was 65.3%; in the test with SK-OV-3 ovarian it was 86.5%. Also, the growth in the test on IGROV1 ovarian was 62.6%; in the test on OVCAR-3 ovarian, 62.9%; in the test with HS 578T breast it was 93.2%; in the test on NCI/ADR-RES ovarian it was 98.7%.
